Shown are actives, neighbours in structure and some others; about 11% of the full set was active somewhere.
HP1b binding inh: HTS for Inhibitors of HP1-beta Chromodomain Interactions with Methylated Histone Tails; Chromobox protein homolog 1 (Homo sapiens), P83916; AlphaScreen HP1-beta / biotin-H3K9me3 peptide binding; Potency, µM (titrated, usually from 114 µM), usual class: inhibitors; 0.56% of 390,000 active; AID 540317, 2011; further: nearly all actives have a fitted effect of over 70% in size
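Compound inhibition of the preformed complex between 50 nM HP1-beta and 50 nM biotinylated H3K9me3 peptide was read by AlphaScreen. Buffer was PBS pH 7.4 with 0.01% Tween-20. Incubations ran 30 min at room temperature, with 10 ug/mL donor/acceptor beads.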
G9a block: qHTS Assay for Inhibitors of Histone Lysine Methyltransferase G9a; Potency, µM (titrated, usually from 102 µM), most hits filed as inhibitors; AID 504332, 2011; Histone-lysine N-methyltransferase EHMT2 (Homo sapiens), Q96KQ7; G9a H3K9 monomethylation, AlphaScreen, 2 h; 8.8% of 350,000 active; further: nearly all actives have a fitted effect of over 75% in size
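G9a (20 nM) preincubated 15 min RT with compounds, then 500 nM biotinylated H3K9 peptide and 20 uM SAM added; 2 h RT reaction. Monomethyl-H3K9 product detected by AlphaScreen with anti-H3K9me1 antibody, streptavidin donor and anti-rabbit IgG acceptor beads.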
BAZ2B block: qHTS Assay for Inhibitors of BAZ2B; Bromodomain adjacent to zinc finger domain protein 2B (Homo sapiens), Q9UIF8; AlphaScreen BAZ2B-H3K14Ac peptide displacement; Potency, µM (titrated, usually from 114 µM), hits mostly inhibitors; 4.4% of 360,000 active; further: nearly all actives have a fitted effect of over 60% in size
Target sequence (Q9UIF8 whole entry, looked up, the tested form may be a part): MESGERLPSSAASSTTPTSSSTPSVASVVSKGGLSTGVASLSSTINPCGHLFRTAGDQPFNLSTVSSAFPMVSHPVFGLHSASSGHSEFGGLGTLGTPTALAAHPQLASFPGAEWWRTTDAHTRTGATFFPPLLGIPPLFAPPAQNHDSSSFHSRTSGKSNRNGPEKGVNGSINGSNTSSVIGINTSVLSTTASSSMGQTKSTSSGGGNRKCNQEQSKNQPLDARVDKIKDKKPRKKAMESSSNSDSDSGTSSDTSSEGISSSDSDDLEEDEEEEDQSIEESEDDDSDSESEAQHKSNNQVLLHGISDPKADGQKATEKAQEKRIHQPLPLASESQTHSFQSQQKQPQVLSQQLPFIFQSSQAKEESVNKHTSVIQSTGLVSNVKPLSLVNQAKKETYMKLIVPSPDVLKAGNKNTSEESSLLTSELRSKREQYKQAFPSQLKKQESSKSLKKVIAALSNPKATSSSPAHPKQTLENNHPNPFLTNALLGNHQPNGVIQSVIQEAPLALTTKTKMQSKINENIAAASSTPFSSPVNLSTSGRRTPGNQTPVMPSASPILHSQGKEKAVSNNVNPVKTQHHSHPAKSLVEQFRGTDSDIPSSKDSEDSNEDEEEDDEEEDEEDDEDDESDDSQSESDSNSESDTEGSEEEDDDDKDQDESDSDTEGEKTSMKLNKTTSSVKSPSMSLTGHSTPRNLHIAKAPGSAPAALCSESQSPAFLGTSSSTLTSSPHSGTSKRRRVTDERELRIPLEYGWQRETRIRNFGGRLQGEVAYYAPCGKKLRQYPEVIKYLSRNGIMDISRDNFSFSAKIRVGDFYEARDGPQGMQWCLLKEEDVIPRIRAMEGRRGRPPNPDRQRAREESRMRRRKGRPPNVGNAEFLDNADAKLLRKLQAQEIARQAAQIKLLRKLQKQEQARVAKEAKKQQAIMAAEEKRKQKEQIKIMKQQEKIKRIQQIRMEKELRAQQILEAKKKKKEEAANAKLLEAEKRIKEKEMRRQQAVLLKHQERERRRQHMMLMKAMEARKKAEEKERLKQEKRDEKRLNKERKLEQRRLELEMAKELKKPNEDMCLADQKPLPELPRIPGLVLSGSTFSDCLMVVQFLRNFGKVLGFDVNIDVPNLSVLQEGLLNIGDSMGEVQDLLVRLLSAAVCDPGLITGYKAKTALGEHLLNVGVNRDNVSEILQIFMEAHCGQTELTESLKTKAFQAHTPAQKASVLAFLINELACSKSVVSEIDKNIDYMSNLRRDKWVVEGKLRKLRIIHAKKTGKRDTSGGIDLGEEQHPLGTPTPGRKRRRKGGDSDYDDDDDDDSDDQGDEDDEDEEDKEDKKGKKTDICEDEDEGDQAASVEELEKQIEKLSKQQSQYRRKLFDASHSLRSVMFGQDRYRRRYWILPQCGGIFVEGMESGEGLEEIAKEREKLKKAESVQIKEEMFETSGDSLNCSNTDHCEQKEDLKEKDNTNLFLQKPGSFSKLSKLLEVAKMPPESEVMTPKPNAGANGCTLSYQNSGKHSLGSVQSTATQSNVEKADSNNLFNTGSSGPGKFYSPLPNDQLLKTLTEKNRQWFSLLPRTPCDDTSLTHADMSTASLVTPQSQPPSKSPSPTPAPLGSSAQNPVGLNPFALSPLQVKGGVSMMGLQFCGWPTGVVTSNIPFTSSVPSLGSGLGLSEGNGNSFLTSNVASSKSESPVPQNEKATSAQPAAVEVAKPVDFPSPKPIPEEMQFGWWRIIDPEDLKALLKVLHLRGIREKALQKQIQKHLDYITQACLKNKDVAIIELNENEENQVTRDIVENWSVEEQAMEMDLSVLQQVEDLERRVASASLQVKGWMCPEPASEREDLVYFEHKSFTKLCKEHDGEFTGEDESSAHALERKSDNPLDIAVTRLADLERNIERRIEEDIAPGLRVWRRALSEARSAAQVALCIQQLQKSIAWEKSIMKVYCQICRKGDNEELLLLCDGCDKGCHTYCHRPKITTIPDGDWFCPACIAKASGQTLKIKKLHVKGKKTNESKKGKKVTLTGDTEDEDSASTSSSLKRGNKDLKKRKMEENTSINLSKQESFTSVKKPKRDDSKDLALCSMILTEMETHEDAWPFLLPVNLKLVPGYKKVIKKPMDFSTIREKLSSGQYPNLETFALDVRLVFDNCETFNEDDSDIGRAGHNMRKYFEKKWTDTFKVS
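AlphaScreen displacement: compounds (up to 110uM) incubated 30 min at room temperature with a preformed 50 nM BAZ2B/50 nM biotinylated H3K14Ac peptide complex in PBS pH 7.4 with Tween-20. Donor and acceptor beads at 10 ug/mL final added, 20 min light-protected before reading.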
PI5P4K alpha inh: qHTS for Inhibitors of phosphatidylinositol 5-phosphate 4-kinase (PI5P4K) | max response, % | 1.2% of 330,000 active | PI5P4Kalpha enzyme, ADP-Glo luminescence, 60 min; hits give low values | Phosphatidylinositol 5-phosphate 4-kinase type-2 alpha (Homo sapiens), P48426; active means max response of -50% or lower; inconclusive means between -30% and -50%; inactive means -30% or higher; further: value at the top dose of about 77 µM
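Reactions run in 0.038 M HEPES pH 7.4, 0.28 mM EGTA, 0.1% CHAPS and 5% DMSO, with PI5P4Kalpha, substrate, compound and 5 microM ATP final, one hour at room temperature. Readout is ADP-Glo luminescence.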
L3MBTL1 inh: qHTS Assay for the Inhibitors of L3MBTL1; Lethal(3)malignant brain tumor-like protein 1 (Homo sapiens), Q9Y468; AlphaScreen L3MBTL1–H3K9me1 peptide binding; Potency, µM (titrated, usually from 57.1 µM), actives largely listed as inhibitors; 0.66% of 230,000 active; AID 485360, 2010; further: nearly all actives have a fitted effect of over 60% in size
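Displacement of a biotinylated histone H3(1-15) peptide monomethylated at Lys9 (75 nM) from L3MBTL1 (50 nM) was measured by AlphaScreen after a 30 min room-temperature compound incubation; cefsulodin titration served as intraplate control.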
JMJD2A Tudor inh: qHTS Assay for Inhibitors of JMJD2A-Tudor Domain. Lysine-specific demethylase 4A (Homo sapiens), O75164. Potency, µM (top dose mostly 114 µM), actives largely listed as inhibitors. AlphaScreen JMJD2A-Tudor / H3K4me3 peptide binding. 4.4% of 390,000 active; further: nearly all actives have a fitted effect of over 50% in size
A number is an active result; 0 = inactive; ? = inconclusive; - = no result shown; [ ] = dose if it differs, or a comment. Unless noted, the call rests on the fitted dose curve; in most records, active means well fitted inhibition curve with a large enough effect; inconclusive means small, poorly fitted or top-dose-only effect; inactive means no such curve, though single readings can be large or run the other way.

SMILES | HP1b binding inh | G9a block | BAZ2B block | PI5P4K alpha inh | L3MBTL1 inh | JMJD2A Tudor inh
COc1ccc(C(=O)Nc2nnc(S(=O)(=O)N(C)c3ccc(C)cc3)s2)cc1 | 0 | 0 | ? | - | - | 0
CCCC(=O)N1c2ccccc2C(=C2SC(C(=O)OC)=C(C(=O)OC)S2)C(=S)C1(C)C | 14µM | 1.8µM | 5.6µM | 0 | 0 | 0[11.4 µM]
O=Nc1ccc(NOC(=O)c2ccccc2Br)cc1 | 0 | 0 | ? | 0 | 0 | 0
CN(Cc1ccccc1)C(=S)NC(=O)c1cccs1 | 0 | 39.8µM | ? | 0 | - | 0
CC(=O)c1ccc(NC2=NS(=O)(=O)c3ccccc32)cc1 | 0 | 0 | 0 | - | - | 0
CN(C)CCN(C(=O)c1ccc2ccccc2c1)c1nc2cc3c(cc2s1)OCO3 | - | - | - | 0 | - | -
Cc1c(Cl)ccc2c1NC(=O)C21NC(CCC(N)=O)[C@H]2C(=O)N(c3ccc(Cl)cc3)C(=O)[C@H]21 (some centres undefined) | 0 | 40µM | 0 | 0 | 0 | 0
O=Cc1ccc2ccc3cccnc3c2n1 | 0 | ? | ? | 0 | - | 63µM
COc1ccc(/C(O)=C2/C(=O)C(=O)N(CCCN3CCOCC3)C2c2ccc(OC)cc2)cc1 (centres undefined) | 0 | - | 0 | 0 | 0 | 0
N#CC1(NC(=O)CSc2n[nH]c(-c3ccccc3)n2)CCCCC1 | 0 | 8.9µM | 0 | 0 | 0 | 0
CCOc1ccc(NC(=O)C2CCN(c3nc4ccccc4[nH]3)CC2)cc1 | 0 | 0 | 0 | - | - | 0
CCOc1ccc(CN2C(=O)c3ccccc3Sc3ccc(C(=O)NC4CCC(C)CC4)cc32)cc1 (centres undefined) | 0 | 0 | - | - | - | 0
COc1ccc2sc(N(CCCN(C)C)C(=O)c3ccc(C(=O)c4ccccc4)cc3)nc2c1 | 0 | 45µM | ? | 0 | 0 | 50µM
COc1ccc(OC)c2sc(N3CCN(C(=O)c4ccc5ncsc5c4)CC3)nc12 | ? | 40µM | ? | 0 | 0 | ?
Cc1nc2nc(NC(=O)c3cccc(Cl)c3)[nH]n2c(=O)c1Cc1ccccc1 | 0 | 0 | 0 | - | - | 0
COc1ccccc1N1CCN(C(=O)c2cc(S(=O)(=O)N3CCC(C)CC3)cn2C)CC1 | 0 | 0 | 0 | - | - | 0
N#Cc1ccc(CSc2nnc(-c3ccccc3)n2Cc2ccco2)cc1 | 0 | - | 0 | - | 0 | 0
O=C(NCc1cccc(Cl)c1)C1CCCN(c2nn3cc(-c4ccc(F)cc4)nc3s2)C1 (centres undefined) | ? | ? | 0 | - | - | 0
CCn1c(SCC(=O)Nc2ccc(NC(C)=O)cc2)nnc1C1CC1 | 0 | 0 | 0 | 0 | 0 | 0
c1ccc(Nc2nc(-c3ccccc3)c(-c3ccccc3)s2)cc1 | 0 | - | - | - | - | 0
Cc1ccc2c(=O)c(C(=O)c3ccc(F)cc3)cn(CC(=O)NCc3ccco3)c2n1 | 0 | 50µM | 50µM | ? | - | ?
O=C(CSc1nc2c(c(=O)n1-c1ccc(Cl)cc1)SCC2)Nc1ccc2c(c1)OCCO2 | 0 | 44.7µM | 0 | 0 | 0 | 0
COc1ccc(CNC(=O)CSC(=S)N2CCCC2)cc1 | 0 | 0 | 0 | 0 | 0 | 0
Cc1ccccc1S(=O)(=O)Cc1ccc(C(=O)NC2CCCC2)o1 | 0 | 0 | 0 | 0 | - | 0
CCCCNCCCOc1ccc(C)cc1Br | ? | 50µM | 56µM | 0 | 0 | 20µM
SMILES | HP1b binding inh | G9a block | BAZ2B block | PI5P4K alpha inh | L3MBTL1 inh | JMJD2A Tudor inh
CCOc1ccc(C2N(c3cc(C)on3)C(=O)C3CCCN32)cc1OC (centres undefined) | ? | ? | 0 | 0 | 0 | 35µM
COc1ccc(NC(=S)Nn2cnnc2)c(OC)c1 | ? | 5µM | ? | 0 | - | ?
Cn1ccsc1=NC(=O)c1ccc([N+](=O)[O-])o1 | ? | ? | 0 | -60 | - | 56µM
COc1ccc(NC(=O)N2CCOc3ccc(Cl)cc32)cc1 | 0 | 0 | ? | - | - | 0
O=C(Nc1nc(-c2cccs2)cs1)c1cccc(S(=O)(=O)N2CCCCC2)c1 | 0 | 13µM | ? | 0 | 0 | 0
Cc1occc1C(=O)NNC(=O)Nc1ccc(Cl)c(Cl)c1 | 0 | 0 | 0 | 0 | 0 | 50.1µM
O=C(C1CCN(Cc2ccc(Cl)cc2)CC1)N1CCN(C(c2ccccc2)c2ccccc2)CC1 | ? | 20µM | 79µM | 0 | 0 | ?
COc1cccc(C2=NOC(C(=O)Nc3cc(C)nn3-c3ccccc3)C2)c1OC (centres undefined) | 0 | 44.7µM | 0 | 0 | 0 | 0
CCOc1ccc2[nH]c3c(c2c1)CNCC3 | 0 | 71µM | 0 | 0 | 0 | ?
COc1ccc(-c2cc(-c3ccc(C)cc3)nc3c2COc2ccccc2-3)cc1 | 0 | 0 | 0 | - | - | 0
CCN(C(=O)CSc1nc2ccccc2n1CC(=O)Nc1cccc(C#N)c1)c1ccccc1 | 0 | 0 | 0 | - | - | 0
CC(=O)OC1CCC2(C)C(=CC=C3C2CCC2(C)C3CCC2C(C)/C=C/C(C)C(C)C)C1(C)C (centres undefined) | - | 0[2.33 µM] | - | - | - | -
CCC1CC2(C)NC(=O)c3c(sc4c3CC(C)(C)OC4)N2C1=O (centres undefined) | ? | 32µM | 0 | 0 | 0 | 0
COc1cc(C(=S)N2CCOCC2)cc(OC)c1OS(=O)(=O)c1ccc(NC(C)=O)cc1 | 0 | 0 | 0 | - | 0 | 0
Cc1ccc(-c2nc(SCCOc3ccccc3C)n3[nH]c(=O)cc3n2)cc1 | 0 | 0 | 0 | - | - | 0
CC1CCC2(CC1)NC(=S)N(C(C)(C)C)N2 (centres undefined) | 0 | 7.1µM | 0 | ? | 0 | ?
CCN(C(=O)Cn1nc(Cc2ccncc2)c2ccccc2c1=O)c1ccc(OC)cc1 | 0 | 0 | 0 | - | - | 0
Cc1cc(N2CCN(Cc3cn(C)nc3-c3cccc(Cl)c3)CC2)cc(C)n1 | 0 | - | 45µM | 0 | 0 | 0
CN(C)c1ccc(C=C2C=C(c3ccccc3)OC2=O)cc1 | - | - | - | 0 | - | -
Cc1c(C(O)(c2ccccc2)c2ccccc2)[n+]2ccccc2n1C | - | - | - | - | - | 0
COc1ccc(-c2cc(C(F)(F)F)nc(SCC(=O)NCCc3ccc(OC)c(OC)c3)n2)cc1 | 0 | 0 | 0 | - | - | 0
C=CCSC1=N/C(=C\c2cc(OCC)c(OC(C)=O)c([N+](=O)[O-])c2)C(=O)S1 | 28.2µM | 12.6µM | 35.5µM | -72.3 | 1.41µM | 17.8µM

Compound activity as filed in PubChem BioAssay.
